Results on 8 compounds are retold here after PubChem BioAssay (Tox21).

Where “and” joins values, the source holds several entries; their conditions need not be identical. Equal entries are not always repeated. Inconclusive results are not listed. Some compounds were tested as several samples or in several runs, with calls that do not always agree. Calls of active or inactive are those of the source. Unless noted, calls come from the whole dose curve; as a rule, active = well fitted curve in the direction sought with a large enough effect in the repeat runs; inconclusive = weak or mixed curves; inactive = no such curve, though single readings can be large; an effect the other way counts as inactive or inconclusive.

Test [1] can be described thus: qHTS assay to test for compound auto fluorescence at 535 nm (green) in HEK293 cells (AID 720680).
Test [2] can be described thus: qHTS assay to test for compound auto fluorescence at 460 nm (blue) in HEK293 cell free culture (AID 720681). The procedure, abridged:
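Test compounds were pinned into cell-free culture medium (DMEM with 10% FBS) and fluorescence was read directly at Ex/Em 405/460 nm. Signals were expressed as fluorescence equivalents of triamterene, with DMSO vehicle as control.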

A short description of test [3]: qHTS assay to test for compound auto fluorescence at 535 nm (green) in HEK293 cell free culture (AID 720682). The gist of the method:
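No cells present: wells hold DMEM supplemented with 10% FBS, into which compound or vehicle is pinned. Green emission is then recorded (485 nm excitation, 535 nm emission) and scaled to fluorescein.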

Test [4] in a line: qHTS assay to test for compound auto fluorescence at 590 nm (red) in HEK293 cell free culture (AID 720683). The gist of the method: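 Tox21 10K library compounds were pinned into cell-free DMEM with 10% FBS and fluorescence was read at excitation 540 nm. Activity is expressed as Rose Bengal sodium equivalency.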
Test [5] can be described thus: qHTS assay to test for compound auto fluorescence at 590 nm (red) in HepG2 cell free culture (AID 720684). The gist of the method:
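Readout: intrinsic compound fluorescence at 590 nm emission after 540 nm excitation, scaled to Rose Bengal sodium. Matrix was cell-free MEM with 10% FBS; DMSO vehicle wells served as control.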

A short description of test [6]: qHTS assay to test for compound auto fluorescence at 460 nm (blue) in HepG2 cell free culture (AID 720685). The gist of the method: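 Cell-free plates of MEM plus 10% FBS received 23 nL compound or DMSO vehicle; blue-channel (405/460 nm) intensity scored against triamterene as reference fluorophore.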
Test [7] can be described thus: qHTS assay to test for compound auto fluorescence at 535 nm (green) in HepG2 cell free culture (AID 720686).
A short description of test [8]: qHTS assay to test for compound auto fluorescence at 460 nm (blue) in HepG2 cells (AID 720687). The procedure, abridged: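 Cells (2,000/well in MEM with 10% FBS) attached overnight at 37 C, then were exposed to compound or DMSO for 1 hr at 37 C, 5% CO2. Fluorescence read at Ex/Em 405/460 nm, expressed as triamterene-equivalent signal.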
The target of test [9] is Glucocorticoid receptor (Homo sapiens) (UniProt P04150). Nature of the test: qHTS assay to identify small molecule agonists of the glucocorticoid receptor (GR) signaling pathway (AID 720691; active = well fitted activation curve with a large enough effect in the signal ratio in the repeat runs, not every such curve was filed as active; the % refers to the signal ratio). Particulars: GR-bla HeLa, beta-lactamase reporter ratio, 18 h; activation: at 62.4 µM (top of the series) unless noted. The procedure, abridged:
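Steps: seed GR-bla HeLa cells, incubate 4 h at 37 C/5% CO2; pin-transfer DMSO-dissolved compounds; incubate 18 h at 37 C; add LiveBLAzer B/G FRET substrate; after 2 h at room temperature, measure fluorescence.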

The target is the same in test [10]. Nature of the test: qHTS assay to identify small molecule antagonists of the glucocorticoid receptor (GR) signaling pathway (AID 720692; active = well fitted inhibition curve with a large enough effect in the signal ratio in the repeat runs, not every such curve was filed as active; the % refers to the signal ratio). The procedure, abridged:
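Antagonism was scored as loss of dexamethasone-driven (5 nM final) reporter signal in HeLa cells bearing a glucocorticoid response element–beta-lactamase construct, after 18 h compound exposure at 37 C and 2 h FRET substrate loading.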

Test [11] can be described thus: qHTS assay to identify small molecule antagonists of the glucocorticoid receptor (GR) signaling pathway - cell viability counter screen (AID 720693). Note: nearly all actives have a fitted effect of over 55% in size.
Test [12] is described as follows: qHTS assay for identifying genotoxic compounds that show differential cytotoxicity against isogenic chicken DT40 cell lines with known DNA damage response pathways - wild type cell line (AID 743012). Note: nearly all actives have a fitted effect of over 60% in size. Note: potency is the fitted concentration of half-maximal effect. The procedure, abridged: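 Cytotoxicity in repair-proficient parental chicken DT40 cells serves as the comparator for Rad54/Ku70- and Rev3-deficient lines. Cells were exposed to compounds for 40 h at 37 C/5% CO2, and ATP-based luminescence (CellTiter-Glo) measured viability.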

A short description of test [13]: qHTS assay for identifying genotoxic compounds that show differential cytotoxicity against isogenic chicken DT40 cell lines with known DNA damage response pathways - Rev3 mutant cell line (AID 743014). Note: nearly all actives have a fitted effect of over 55% in size. Note: potency is the fitted concentration of half-maximal effect.
Test [14] is described as follows: qHTS assay for identifying genotoxic compounds that show differential cytotoxicity against isogenic chicken DT40 cell lines with known DNA damage response pathways - Rad54/Ku70 mutant cell line (AID 743015). Note: nearly all actives have a fitted effect of over 60% in size.
Test [15] is described as follows: qHTS assay to identify small molecule antagonists of the androgen receptor (AR) signaling pathway - cell viability counter screen (AID 743033; note: nearly all actives have a fitted effect of over 45% in size).
In test [16] the target is Androgen receptor (Homo sapiens) (UniProt P10275). Nature of the test: qHTS assay to identify small molecule antagonists of the androgen receptor (AR) signaling pathway (AID 743035; active = well fitted inhibition curve with a large enough effect in the signal ratio in the repeat runs, not every such curve was filed as active; the % refers to the signal ratio). The gist of the method:
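Steps: seed AR-UAS-bla GripTite HEK293 cells, incubate 4 h at 37C; pin in test compound, then add agonist R1881; incubate 16 h at 37C; add LiveBLAzer B/G FRET substrate, 2 h at room temperature; read fluorescence.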

Test [17] shares this target. Nature of the test: qHTS assay to identify small molecule agonists of the androgen receptor (AR) signaling pathway (AID 743036; active = well fitted activation curve with a large enough effect in the signal ratio in the repeat runs, with a control signal flat, not every such curve was filed as active; the % refers to the signal ratio). The gist of the method: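 Quantitative HTS of the Tox21 10K library in HEK293 cells bearing a stably integrated UAS-controlled beta-lactamase reporter. Compound exposure lasted 16 h at 37C. Reporter activity was detected by FRET substrate fluorescence after 2 h at room temperature.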

The target is the same in test [18]. Nature of the test: qHTS assay to identify small molecule agonists of the androgen receptor (AR) signaling pathway using the MDA cell line (AID 743040; note: nearly all actives have a fitted effect of over 20% in size). The procedure, abridged: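 Agonist activity is measured as luciferase luminescence in human MDA-kb2 cells whose MMTV reporter responds to both AR and GR. Compounds in DMSO incubate 16 h at 37C, 0% CO2, and ONE-Glo is read after 30 min.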

Test [19] in a line: qHTS assay to identify small molecule antagonists of the androgen receptor (AR) signaling pathway using the MDA cell line - cell viability counter screen (AID 743041; note: nearly all actives have a fitted effect of over 45% in size; note: potency is the fitted concentration of half-maximal effect). The gist of the method:
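qHTS viability read-out; MDA-kb2 AR-luc; R1881-stimulated; 16 h exposure at 37C, 0% CO2; CellTiter-Fluor, 30 min; fluorescence intensity.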

The target of test [20] is Androgen receptor (Homo sapiens) (UniProt P10275). Nature of the test: qHTS assay to identify small molecule antagonists of the androgen receptor (AR) signaling pathway using the MDA cell line (AID 743042; note: nearly all actives have a fitted effect of over 55% in size). The gist of the method:
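MDA-kb2 cells (human breast carcinoma, stably carrying an MMTV-luciferase reporter responsive to AR and GR) were plated at 3,000 cells/well and preincubated 5 hr at 37C, then given compound plus R1881 agonist for 16 h. ONE-Glo luminescence was read.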

Sequence of Androgen receptor (Homo sapiens) (P10275 whole entry, looked up): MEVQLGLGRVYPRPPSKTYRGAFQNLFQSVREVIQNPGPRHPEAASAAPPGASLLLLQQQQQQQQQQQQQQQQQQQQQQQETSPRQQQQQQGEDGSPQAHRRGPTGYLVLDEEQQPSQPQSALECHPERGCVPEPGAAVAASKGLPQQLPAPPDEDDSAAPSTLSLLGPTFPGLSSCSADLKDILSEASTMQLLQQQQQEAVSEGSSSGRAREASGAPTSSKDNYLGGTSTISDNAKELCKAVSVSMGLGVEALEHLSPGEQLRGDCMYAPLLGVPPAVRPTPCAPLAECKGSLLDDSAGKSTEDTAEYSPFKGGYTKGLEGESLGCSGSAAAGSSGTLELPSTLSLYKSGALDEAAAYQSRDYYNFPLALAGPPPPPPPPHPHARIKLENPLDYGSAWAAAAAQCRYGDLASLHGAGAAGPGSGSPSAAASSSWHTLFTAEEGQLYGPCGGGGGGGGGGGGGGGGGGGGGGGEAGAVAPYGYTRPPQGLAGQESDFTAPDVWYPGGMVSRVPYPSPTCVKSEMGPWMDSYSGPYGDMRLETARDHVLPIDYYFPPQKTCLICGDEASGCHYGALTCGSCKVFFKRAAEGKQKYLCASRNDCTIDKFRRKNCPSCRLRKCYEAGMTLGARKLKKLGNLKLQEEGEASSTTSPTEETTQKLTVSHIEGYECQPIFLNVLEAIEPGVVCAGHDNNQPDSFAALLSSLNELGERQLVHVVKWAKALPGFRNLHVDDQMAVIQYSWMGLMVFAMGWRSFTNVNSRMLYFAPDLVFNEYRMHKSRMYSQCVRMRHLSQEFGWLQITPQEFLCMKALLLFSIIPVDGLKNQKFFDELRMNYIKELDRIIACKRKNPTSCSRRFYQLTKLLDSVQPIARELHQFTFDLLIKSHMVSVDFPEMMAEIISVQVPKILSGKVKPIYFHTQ
Sequence of Glucocorticoid receptor (Homo sapiens) (P04150 whole entry, looked up): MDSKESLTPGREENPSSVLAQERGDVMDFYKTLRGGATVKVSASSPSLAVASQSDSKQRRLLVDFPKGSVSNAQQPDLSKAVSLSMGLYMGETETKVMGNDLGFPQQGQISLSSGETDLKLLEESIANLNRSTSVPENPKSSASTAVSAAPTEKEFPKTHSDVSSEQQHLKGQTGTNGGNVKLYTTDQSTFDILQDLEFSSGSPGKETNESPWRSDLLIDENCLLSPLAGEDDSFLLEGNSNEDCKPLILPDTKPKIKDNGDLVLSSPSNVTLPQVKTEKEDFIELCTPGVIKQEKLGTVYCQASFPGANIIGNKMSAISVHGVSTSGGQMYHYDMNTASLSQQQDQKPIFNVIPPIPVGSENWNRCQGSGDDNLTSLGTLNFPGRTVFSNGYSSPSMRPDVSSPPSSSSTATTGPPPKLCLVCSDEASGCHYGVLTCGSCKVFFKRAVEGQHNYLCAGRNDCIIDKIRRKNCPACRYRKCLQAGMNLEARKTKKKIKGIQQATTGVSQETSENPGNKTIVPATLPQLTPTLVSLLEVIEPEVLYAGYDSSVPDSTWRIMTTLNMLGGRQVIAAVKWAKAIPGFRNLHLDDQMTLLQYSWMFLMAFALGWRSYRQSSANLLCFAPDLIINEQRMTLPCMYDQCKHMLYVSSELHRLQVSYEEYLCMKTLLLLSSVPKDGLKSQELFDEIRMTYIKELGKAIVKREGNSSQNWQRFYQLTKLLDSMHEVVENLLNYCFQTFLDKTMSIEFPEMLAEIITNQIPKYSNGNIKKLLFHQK

Turning to `O=Nc1ccc(O)cc1`, the result in [1], in test [3], in test [4], in test [5], in test [7] and in [8] was inactive. The compound was called inactive in test [16], in [17], in test [18] and in test [20]. Moreover, the Potency entry in test [2], in test [6], in test [9], in [10], in test [11] and in test [12] was “inactive” in each case. In addition, the Potency result in test [13], in test [14], in [15] and in test [19] was “inactive” in each case.
`C=C(C#N)C(=O)OCC`: the outcome in test [1], in test [3], in test [4], in [5], in [7] and in test [8] was inactive. Moreover, the Potency result in test [2], in test [6], in test [9], in test [10], in test [15] and in test [19] was “inactive” in each case. For the same compound, the Potency result in test [12] is “inactive and 43.3 µM (active)”; in test [13], “inactive and 43.3 µM (active)”.
For `CC1=CC[C@H]2C[C@@H]1C2(C)C`, the result in test [1], in [3], in test [4], in test [5], in [7] and in test [8] was inactive. In addition, the Potency result in [2], in test [6], in [11], in test [12], in test [13] and in [14] was “inactive” in each case. For the same compound, the Potency entry in test [15] and in test [19] was “inactive” throughout.
Turning to `O=C(Oc1ccccc1)c1ccc(O)cc1`, the compound was classed as inactive in test [1], in test [3], in test [4], in test [5], in [7] and in test [8]. The Potency result in [2], in test [6], in [9], in [12], in [13] and in test [14] was “inactive” throughout. Moreover, the Potency result in test [15] and in test [19] was “inactive” throughout.
`O=S(=O)(O)c1cc(S(=O)(=O)O)c2c(N=Nc3ccccc3)c(O)ccc2c1`: the call in test [1], in test [3], in test [4], in [5], in test [7] and in test [8] was inactive. Besides, the Potency entry in [2], in test [6], in test [9], in [10], in test [11] and in test [12] was “inactive” in each case. The Potency entry in test [13] and in [15] was “inactive” in each case. The Potency in test [19] was 27.4 µM (active) and 38.6 µM (active).
Take `CCOC(=O)C1OC1c1ccccc1` (stereo unspecified): the call in [1], in test [3], in test [4], in test [5], in [7] and in test [8] was inactive. The Potency entry in [2], in test [6], in [9], in test [10], in [11] and in test [12] was “inactive” in each case. In addition, the Potency result in [13], in test [15] and in test [19] was “inactive” in each case.
Consider `CCCCCCCCCCCCOCC1CO1` (stereo unspecified), for which the result in test [1], in [3], in test [4], in test [5], in [7] and in test [8] was inactive. The Potency entry in test [2], in test [6], in test [9], in test [10], in [11] and in [12] was “inactive” each time. Moreover, the Potency result in test [13], in test [15] and in test [19] was “inactive” in each case.
For `Cc1ccc(C)c(C)c1`, the compound was called inactive in test [1], in [3], in test [4], in [5], in [7] and in test [8]. Moreover, the result in [16], in test [17], in test [18] and in test [20] was inactive. The Potency entry in test [2], in [6], in test [9], in test [10], in test [12] and in test [13] was “inactive” throughout. Further, the Potency entry in [14], in test [15] and in test [19] was “inactive” each time.
